The list shows a part of the results. Inconclusive results are not listed. Values without a mark were called inactive. Calls of active or inactive are those of the source. The call rests on the fitted dose curve.
The compounds below were run against Furin (Homo sapiens) (UniProt P09958) (assay: Selectivity profile for inhibitors of NSP2Pro chikungunya virus (CHIKV): Human furin counterscreen (AID 1964102)). Settings: Recombinant human furin enzymatic counterscreen, fluorogenic substrate; series mostly up to 50.6 µM; activity change, negative = inhibition: at the top concentration.
Sequence of Furin (Homo sapiens) (P09958 whole entry, looked up): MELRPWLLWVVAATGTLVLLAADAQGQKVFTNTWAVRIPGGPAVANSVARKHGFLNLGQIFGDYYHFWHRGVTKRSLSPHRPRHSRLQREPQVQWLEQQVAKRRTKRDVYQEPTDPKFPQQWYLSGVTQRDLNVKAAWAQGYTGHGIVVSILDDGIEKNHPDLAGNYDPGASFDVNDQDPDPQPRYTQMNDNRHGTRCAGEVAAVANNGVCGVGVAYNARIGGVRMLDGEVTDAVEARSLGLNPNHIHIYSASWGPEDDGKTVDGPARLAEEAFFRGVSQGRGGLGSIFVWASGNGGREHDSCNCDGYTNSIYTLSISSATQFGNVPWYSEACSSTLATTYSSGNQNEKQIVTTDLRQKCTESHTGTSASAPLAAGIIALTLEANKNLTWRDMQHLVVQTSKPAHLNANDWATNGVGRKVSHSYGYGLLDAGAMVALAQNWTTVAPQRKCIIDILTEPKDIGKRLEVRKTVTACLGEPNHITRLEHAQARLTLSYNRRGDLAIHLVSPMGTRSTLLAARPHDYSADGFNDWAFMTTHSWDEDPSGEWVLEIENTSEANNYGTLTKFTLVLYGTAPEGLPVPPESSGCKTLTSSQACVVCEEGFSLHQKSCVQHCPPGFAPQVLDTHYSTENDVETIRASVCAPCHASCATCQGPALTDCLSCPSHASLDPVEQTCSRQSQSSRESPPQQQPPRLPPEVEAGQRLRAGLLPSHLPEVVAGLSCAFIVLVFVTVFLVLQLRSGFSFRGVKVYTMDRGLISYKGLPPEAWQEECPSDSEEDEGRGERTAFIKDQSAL
From the text: PI: Natalia J. Martinez Ph.D.
National Center for Advancing Translational Sciences (NCATS),
National Institute of Health (NIH), Rockville, Maryland
Chikungunya virus (CHIKV) is a mosquito-borne RNA virus that has emerged as one of the most important global arboviral threats in the last decade. Although the first CHIKV vaccine has recently been FDA approved for use in healthy adults at increased risk, to date, there are no available antiviral drugs for CHIKV infection. CHIKV nsP2 protease plays a crucial role in the processing of the viral polypeptide precursor to release enzymes required for viral replication, thus making it a promising drug target for antiviral discovery. Here, we established a high-throughput pipeline to identify small molecule inhibitors of nsP2 proteolytic activity. The pipeline is composed of a suite of 1,536-well in vitro assays to support quantitative high-throughput (qHTS) screening campaigns. Specifically, we developed a fluorescence resonance energy transfer (FRET)-based assay using a fluorogenic peptide substrate encompassing an endogenous cleavage site and purified recombinant protease domain (nsP2pro). Using this assay, we interrogated ~37,000 small molecules, including those in drug repurposing libraries as well as chemically diverse and medicinal chemistry-friendly compounds. Hits were selected for follow-up validation against full-length nsP2 and an additional peptide. FRET-based 1,536-well assays for papain, hepatitis C virus NS3-4A, and human furin proteases were implemented to characterize compound selectivity. […] Novel compounds were identified to be potential nsP2 inhibitors and molecular docking analyses were performed to explain the binding mode of selected hits. In vitro antiviral activity was evaluated for a subset of compounds using a high-throughput CHIKV infection assay. To our knowledge, the pipeline presented here is unprecedented for CHIKV antiviral discovery research.
PROTOCOL TABLE (as described by Inglese J, Shamu CE and Guy RK. 2007)
SEQUENCE No. (e.g., 1, 2, 3, etc.); […] (e.g., Cells, Incubation, Reagent, etc.); VALUE; DESCRIPTION.
1; Enzyme; 2 uL; 1,536-well solid-bottom, black plate (Greiner Bio One).
2; Compounds; 20 nL; Echo 655 acoustic dispenser (Beckman Coulter).
3; Incubation; 15 min; room temperature in the dark.
4: Reagent; 2 uL; pERTKR-AMC.
5; Detection; Fluorescence; time 0, Viewlux microplate reader (PerkinElmer) 355 nm excitation, 460 nm emission
6; Incubation; 15 min; room temperature
7; Detection; Fluorescence; time 15; ViewLux microplate reader (PerkinElmer), 355 nm excitation, 460 nm emission.
NOTES (numbers refer to sequence numbers above).
1. Two micro-liter of furin enzyme solution (40 nM final concentration) in assay buffer (20 mM Tris-HCl pH 8.0, 150 mM NaCl, with 0.01% Tween 20) were dispensed into a 1,536-well solid-bottom black plate (Greiner Bio One) using the Kalypsys Pintool Station.
2. Twenty nano-liter of compounds, positive control Aprotinin (50 uM final concentration), or neutral control DMSO were transferred to the assay plates. Compounds in counterscreen assays were tested at 11 concentrations, 1:3 dilution points from 25 uM to 0.42 nM.
3. The assay plates were incubated in the dark for 15 min.
4. After incubation, 2 uL of 0.625 uM pERTKR-AMC substrate in assay buffer for the Furin assay was added using the Kalypsys Pintool Station.
5-7. Plates were immediately read at time 0 then covered with stainless steel gasket lids and incubated for 15 min at room temperature in the dark. Fluorescence intensity in the assay plates were again read after incubation using the ViewLux imager equipped with AMC fluorescence optics. The change in fluorescence intensity over the 15-min reaction period was normalized against DMSO and inhibitor controls as described below.
Inglese J, Shamu CE and Guy RK, Reporting data from high throughput screening of small molecule libraries, Nature Chemical Biology, 2007, 3(8): 438-441. doi.org/10.1038/nchembio0807-438.
For `CCOc1ccc(NC(=O)c2c(NC(=O)Cc3ccccc3)sc3c2CCCCC3)cc1`, the “activity change, negative = inhibition” value was -2.03%.
In the case of `C=CC(=O)c1ccc2ccccc2c1`, the “activity change, negative = inhibition” value is reported as -7.94%.
In the case of `CC(=O)N[C@@H](C(=O)O[C@H]1CCC(C)(C)[C@@H]2CCC3=C(COC3=O)[C@@]12C)C(C)C`, the “activity change, negative = inhibition” value is reported as 10.1% [at 33.5 µM].
For `C[C@@H]1[C@H](O)[C@@H]2OC(=O)C3=C2[C@H](CCC3)[C@@]12C[C@@H](c1ccoc1)OC2=O`, the “activity change, negative = inhibition” value was -7.71% [at 33.5 µM].
For `C=Cc1c(C)c2cc3nc(cc4[nH]c(cc5nc(cc1[nH]2)C(C)=C5CCC(=O)O)c(CCC(=O)OC)c4C)[C@@]1(C)C3=CC=C(C(=O)OC)[C@H]1C(=O)OC`, the “activity change, negative = inhibition” value was -5.53%.
For `Oc1ccc(OC2CCCCO2)cc1` (stereo not drawn), the “activity change, negative = inhibition” value was -5.57%.
With `CCc1ccccc1NC(=O)c1cnn(-c2ccc(F)cc2)c1C1CCNCC1` the “activity change, negative = inhibition” value was 11.2%.
`N#CSc1cc(SC#N)c(N)nc1N` was tested, and the “activity change, negative = inhibition” value was -9.14%.
`CCOc1ccc(N(Cc2ccccc2)C(=O)c2nc(S(C)(=O)=O)ncc2Cl)cc1` was tested, and the “activity change, negative = inhibition” value was -11.6%.
For `Cc1c(S(=O)(=O)O)oc2c1C(=O)C(=O)c1c-2ccc2c1CCCC2(C)C`, the “activity change, negative = inhibition” value was -9.26%.
In the case of `CCC(C)C(=O)OC1C(C)C2(O)C(C=C(CO)CC3(O)C(=O)C(C)=CC32)C2C(C)(C)C12OC(=O)C(C)C` (stereo not drawn), the “activity change, negative = inhibition” value is reported as 3.07% [at 17.3 µM].
In the case of `O=C(O)c1cccc(-n2[nH]c(-c3ccccc3)cc2=O)c1`, the “activity change, negative = inhibition” value is reported as -8.51%.
For `CO[C@]1(NC(=O)CSC(F)F)C(=O)N2C(C(=O)O)=C(CSc3nnnn3CCO)CO[C@H]21`, the “activity change, negative = inhibition” value was -6.32%.
`C[C@@H]1O[C@@H](O[C@@H]2[C@@H](O)[C@H](OCCc3ccc(O)c(O)c3)O[C@H](CO[C@@H]3O[C@H](CO)[C@@H](O)[C@H](O)[C@H]3O)[C@H]2OC(=O)/C=C/c2ccc(O)c(O)c2)[C@H](O)[C@H](O)[C@H]1O` was tested, and the “activity change, negative = inhibition” value was -11.8%.
For `CCOc1ccc(NC(=O)c2c(NC(=O)Cc3ccccc3)sc3c2CCC(C)C3)cc1` (stereo not drawn), the “activity change, negative = inhibition” value was 1.84%.
In the case of `COC([CH2][Hg])CNC(=O)c1ccccc1OCC(=O)O` (stereo not drawn), the Potency is reported as 2060 nM (active).
`C[C@@H]1C[C@@H](O)[C@@]23CO[C@]2(CO)C[C@@H](O)CC3[C@@]12CC(c1ccoc1)OC2=O` (stereo partly drawn) was tested, and the “activity change, negative = inhibition” value was -1.18% [at 33.5 µM].
`CC1=C(/C=C/C(C)=C/C=C/C(C)=C/C=C/C=C(C)/C=C/C=C(C)/C=C/C2=C(C)CCCC2(C)C)C(C)(C)CCC1` was tested, and the “activity change, negative = inhibition” value was -4.84%.
On the % scale 0 is the no-effect control and ±100 the full control effect; potency means the concentration at half of the fitted maximal effect.
